Measurements: PubChem BioAssay AID2676 (National Center for Advancing Translational Sciences (NCATS), 2010)
Hit rate of the full screen: of about 370,000 compounds, about 1,100 (0.3%) were called active. Another 1% or so got no clear call; they are omitted. Calls follow the shape of the dose curve; as a rule, active = well fitted activation curve with a large enough effect; inconclusive = small, poorly fitted or top-dose-only effect; inactive = flat fitted curve, though single readings scatter. What follows is part of a selection rich in actives, with near analogues and random picks from the rest.

Molecular target: Relaxin receptor 1 (Homo sapiens) (UniProt Q9HBX9)
Assay: qHTS Assay for Agonists of the Relaxin Receptor RXFP1; also: nearly all actives have a fitted effect of over 60% in size
Settings: HEK293T-RXFP1 cAMP TR-FRET, 30 min; series mostly up to 57.5 µM; activation: at the top concentration
Excerpt: NIH Chemical Genomics Center [NCGC] NIH Molecular Libraries Probe Production Centers Network [MLPCN] MLPCN Grant: R03 MH085705-01A1 Assay Submitter (PI): Alexander Agoulnik NCGC Assay Overview: The relaxin hormone is involved in the variety of biological functions in normal tissues and diseases. The role of relaxin is well-established in female reproduction and parturition, mammary gland and endometrial development, maintenance of myometrial quiescence during pregnancy. Relaxin signaling through its G protein-coupled receptor (GPCR) RXFP1 results in ECM remodeling through regulation of collagen deposition, cell invasiveness, proliferation and overall tissue homeostasis. […] Recombinant human relaxin (rhRlx) is currently being tested in clinical trials as a protective agent in congestive heart failure, in treating severe preeclampsia, and as an anti-fibrotic agent in systemic sclerosis. Upon relaxin binding RXFP1 activation leads to the activation of adenylate cyclase (AC) via Gs. cAMP will activate PKA, which phosphorylates many signaling proteins. Thus, detection of cAMP increase is an easy and reliable indication of relaxin receptor activation. To screen for agonists of the relaxin receptor, a HEK293T cell line stably transfected with RXFP1 was used. RXFP1 activation was assayed by changes in cAMP levels as detected with a time-resolved fluorescence energy transfer (TR-FRET) cAMP detection kit.
NCGC Assay Protocol Summary: This is a cell-based assay for cAMP second messenger response to screen for agonists of the RXFP1 receptor. The assay was conducted in the presence of a PDE4 inhibitor (Ro 20174). The cells were lysed and the cAMP levels were measured with a TR-FRET cAMP kit. Presence of cAMP in the cell lysate disrupts binding between the cryptate-labeled anti-cAMP and d2-labeled cAMP pair, leading to a decrease in the TR-FRET signal. Data were normalized to the controls for basal activity (buffer only) and 100% activity (29 nM porcine relaxin). The EC50 values were determined from concentration-response data modeled with the standard Hill equation 1536-well assay protocol for the HEK293 RXFP1 cAMP assay: (1) Add 3 ul HEK293 RXFP1 cell culture. 2000 cells/well in DMEM/F12, 10% FBS, 1x Pen/Strep (dispensed offline with MultiDrop Combi). (2) Incubate 16-24 hr at 37C, 5% CO2. (3) Add 1 ul 400uM Ro20174 in DPBS, 0.05% BSA, 0.005% Tween 20. (3) Add 23 nl compounds in DMSO solution. Final concentration was 0.5 - 58 uM. (4) Incubate 30 min at 37C, 5% CO2. (5) Add 1 ul cAMP-d2 in lysis buffer (HTRF cAMP HiRange kit, CisBio). (6) Add 1 ul anti-cAMP antibody-cryptate in lysis buffer (HTRF cAMP HiRange kit, CisBio). (7) Incubate 30 min at room temperature. (6) Detect the assay plate in a ViewLux plate reader (PerkinElmer) with Ex=320 nm, Em1=615 nm and Em2=665 nm. Keywords: relaxin, RXFP1, RXFP2, G-protein coupled receptor, cAMP, agonist, high throughput screening, MLSMR, MLSCN, NIH Roadmap, qHTS and NCGC
% is scaled to controls: 0 for no effect and ±100 for the full control effect.

Relaxin receptor 1 (Homo sapiens), sequence (Q9HBX9 whole entry, looked up): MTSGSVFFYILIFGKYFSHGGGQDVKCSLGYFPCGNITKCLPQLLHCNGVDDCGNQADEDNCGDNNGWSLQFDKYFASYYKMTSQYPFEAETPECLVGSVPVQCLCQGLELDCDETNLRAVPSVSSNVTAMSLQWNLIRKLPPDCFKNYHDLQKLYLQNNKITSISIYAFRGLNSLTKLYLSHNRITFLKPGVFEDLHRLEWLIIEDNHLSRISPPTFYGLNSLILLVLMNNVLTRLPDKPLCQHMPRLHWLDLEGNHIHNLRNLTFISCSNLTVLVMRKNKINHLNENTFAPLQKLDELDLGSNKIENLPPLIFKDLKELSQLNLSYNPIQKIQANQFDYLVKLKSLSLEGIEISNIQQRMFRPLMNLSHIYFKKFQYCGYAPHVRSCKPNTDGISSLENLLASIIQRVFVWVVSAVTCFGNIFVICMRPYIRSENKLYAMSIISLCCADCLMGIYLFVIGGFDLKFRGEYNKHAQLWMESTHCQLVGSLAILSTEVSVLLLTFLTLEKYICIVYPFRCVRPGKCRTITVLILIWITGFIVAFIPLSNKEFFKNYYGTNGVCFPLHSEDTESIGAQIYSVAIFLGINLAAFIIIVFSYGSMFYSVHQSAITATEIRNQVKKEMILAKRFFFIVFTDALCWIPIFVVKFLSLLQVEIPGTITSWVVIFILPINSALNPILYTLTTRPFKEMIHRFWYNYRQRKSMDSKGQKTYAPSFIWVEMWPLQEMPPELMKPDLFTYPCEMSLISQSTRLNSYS

activation, inactive:
CCc1ccc(CN(Cc2ccco2)C(=O)COc2ccc(Cl)c(C)c2)cc1 -2.55%
CCOc1ccccc1C(=O)NCC(c1ccc(N(C)C)cc1)N1CCCC1 (configuration not stated) -0.212%
Cc1cccc(Nc2cc(C)nc(-n3nc(C)cc3C)n2)c1 2.8%
Cc1ccc2oc(=O)c3cnn(CC(=O)NCc4ccccc4Cl)c3c2c1 11.8%
Cc1ccc(-c2cnc(NCc3ccc(C(C)C)cc3)n2C)cc1 2.92%
COc1ccc(/C=C/c2nc(C#N)c(NCc3ccc(F)cc3)o2)cc1OC 7.14%
COc1cccc(-c2nnc3n(CCc4ccccc4)c(=O)c4ccccc4n23)c1O -6.16%
CCCSc1ncc(Cl)c(C(=O)Nc2sc3c(c2C(=O)NCCOC)CCCC3)n1 0.71%
O=C(COc1ccccc1Cl)Nc1ccc2nc(SCC(=O)N3CCCC3)sc2c1 -0.6%
Cc1ccc(CNC(=O)CCc2c(C)nn(-c3ccc(N4CCCC4)nn3)c2C)cc1 1.44%
Cc1cc(C)c(NC(=O)CN2C(=O)c3cccnc3Oc3ccc(Cl)cc32)c(C)c1 -0.402%
Cc1cccc(CSc2nc3ccncc3n2CC(=O)N(C)C2CCCCC2)c1 26.3%
O=C(CSc1nccn1Cc1ccc(F)cc1)NCc1ccccc1 1.6%
Cc1ccc(NC(=O)CSc2nnc3[nH]c(=O)cc(C)n23)cc1Cl 1.96%
COc1ccc(-c2nc(SCC(=O)N3CCCCC3C)n[nH]2)cc1 (configuration not stated) 4.16%
O=C(c1cccc(Br)c1)N1CCN(Cc2cc(=O)n3nc(-c4ccccc4)sc3n2)CC1 0.565%
Cc1ccc(-n2cnc3cc(C(=O)NCCC4=CCCCC4)ccc32)cc1Cl -0.218%
Brc1ccc2c(c1)NC(c1cccnc1)=NC(c1ccccc1)=N2 2.1%
CCc1cnc2c(c1SCC(=O)N1CCC(C)CC1)c(=O)n(C)c(=O)n2C 12.8%
Cc1cc(C)c(/C=C/c2onc(C)c2S(=O)(=O)N2CCC(C(=O)Nc3ccc(Cl)cc3C)CC2)c(C)c1 0.56%
CCCNC(=O)c1ccc2c(c1)ncn2-c1ccc(C)cc1C -0.066%
COc1ccc(S(=O)(=O)NCc2cccn2Cc2cccc(C)c2)cc1Cl 3.64%
CCOC(=O)N1CCc2c(sc(NCc3cccc(F)c3)c2C(=O)Nc2ccccc2OCC)C1 3.22%
COc1cccc(OCCn2c(-c3ccc(Br)cc3)nc3ccccc3c2=O)c1 -2.88%
O=C(CCS(=O)(=O)c1ccc2c(c1)NC(=O)CO2)Nc1cccc(C(F)(F)F)c1 -0.361%
CCOc1ccc(C(=O)/C=C/c2cn(CC(O)CN3CCCCCC3)c3ccccc23)cc1 (configuration not stated) -1.71%
COc1ccc(N2CCN(C(=O)CSCc3nc(-c4ccccc4Cl)oc3C)CC2)cc1 0.152%
Cc1ccc(NC(=O)NC(C)c2c(-n3cccc3)sc(C)c2C)c(C)c1 (configuration not stated) -0.32%
CCc1cc2c(cc3c(=O)n(CC(=O)NCc4cccc(Cl)c4)nc(CC)n32)s1 12.2%
Cc1ccc(-n2ncc3c(N4CCC(C(N)=O)CC4)ncnc32)cc1 16.5%
COC(=O)c1ccc(NC(=O)CCc2c(C)nc3c(c(C)nn3-c3ccc(C)cc3)c2C)cc1 -1.04%
CCCCOc1ccc(CN2C(=O)C(=O)c3cc(Br)cc(C)c32)cc1OC 0.139%
CCOc1ccccc1CNC(=O)Nc1cn(CC(C)C)c(=O)c2ccccc12 -0.657%
CN(Cc1ccccc1)C(=O)c1cn(C)c2ccc(S(=O)(=O)N3CCCCC3)cc2c1=O -0.519%
Cc1ccccc1CNC(=O)Cn1c(C)c2cnn(-c3ccccc3)c(=O)c2c1C 1.46%
Cc1ccc2oc3c(c(=O)c2c1)C(c1ccc(O)cc1)N(Cc1ccc2c(c1)OCO2)C3=O (configuration not stated) -0.0237%
CC(C)(C)c1ccc(C(=O)NCC(c2ccco2)S(=O)(=O)c2ccc(F)cc2)cc1 (configuration not stated) 1.03%
COc1ccc(-n2c(SCC(N)=O)nc3c(oc4ccccc43)c2=O)cc1 0.504%
CC1=C(C(=O)N2CCN(c3cccc(C(F)(F)F)c3)CC2)C2(CCCCC2)OC1=O -0.574%
Cc1ccc2nc3c(cc(C(=O)NC4CCCCC4)c(=N)n3C(C)C)c(=O)n2c1 5.26%
COc1ccc(N2CCN(C3=NS(=O)(=O)C(c4cccc(Br)c4)=C3C)CC2)cc1 -0.541%
CC(C)(C)OC(=O)N1CCC(c2c(C(=O)N3CCN(c4cccc(Cl)c4)CC3)cnn2-c2cccc(Cl)c2)CC1 2.09%
COc1ccc2c(c1)CCc1c(C(=O)Nc3cc(C)ccc3O)noc1-2 -4.18%
CCC(Sc1nc2n[nH]c(C)c2c(=N)n1-c1ccccc1Cl)C(=O)N(CC)CC (configuration not stated) 3.81%
CC1=C(c2ccc(F)cc2)S(=O)(=O)N=C1N1CCC(C(=O)NCCc2ccccc2C)CC1 2.67%
CCOC(=O)c1c(NC(=O)COc2cc(C)ccc2C(C)C)sc(C)c1C 2.49%
COc1ccc(C)cc1N(C)C(=O)c1c(C)oc2ncnc(N3CCOCC3)c12 -3.68%
